Reference: the supplement of paper PMC6279402
Structures can show the parent of a compound that is named as a salt. ± gives the standard deviation of the averaged measurements.

Test system: A549
Assay: relative viability (normalised to negative control = 1, bortezomib = 0) (fraction); higher = less cytotoxic
Settings: inflammatory serum-free RHB-A with cytokines + LPS, 5 d + 24 h CellTiter-Blue
Protocol: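 A549 KRAS-mutant NSCLC cells, pre-treated 5 µM GSK126 or vehicle (DMSO), were seeded at 250 cells/well in 384-well plates in serum-free RHB-A medium with inflammatory cytokines/LPS and treated with Selleck kinase inhibitor and NCI oncology compounds at 30 or 300 nM in triplicate, refreshed at 48 h. Viability was read by CellTiter-Blue after 5 d plus 24 h and normalised per plate with cellHTS2 (mean of bortezomib positive control = 0, mean of negative control = 1).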

[1] = compound 30 nM, GSK126 pretreatment: 5 uM GSK126
[2] = compound 30 nM, GSK126 pretreatment: none (vehicle)
[3] = compound 300 nM, GSK126 pretreatment: 5 uM GSK126
[4] = compound 300 nM, GSK126 pretreatment: none (vehicle)

Row | SMILES | relative viability [1] | relative viability [2] | relative viability [3] | relative viability [4]
1 | Oc1ncc(N(CCCl)CCCl)c(O)n1 [Uracil mustard] | 0.792 ± 0.024 | 0.801 ± 0.027 | 0.81 ± 0.029 | 0.87 ± 0.03
2 | O=P1(N(CCCl)CCCl)NCCCO1 (stereo not given) [Cyclophosphamide monohydrate; Cyclophosphamide] | 0.799 ± 0.035 | 0.813 ± 0.086 | 0.877 ± 0.031 | 0.941 ± 0.1
3 | Cc1c(N)nc([C@H](CC(N)=O)NC[C@H](N)C(N)=O)nc1C(=O)N[C@H](C(=O)N[C@H](C)[C@@H](O)[C@H](C)C(=O)N[C@H](C(=O)NCCc1nc(-c2nc(C(=O)NCCC[S+](C)C)cs2)cs1)[C@@H](C)O)[C@@H](OC1OC(CO)C(O)C(O)C1OC1OC(CO)C(O)C(OC(N)=O)C1O)c1cnc[nH]1 (stereo not given in full) [Bleomycin sulfate] | 0.821 ± 0.13 | 0.871 ± 0.061 | 0.739 ± 0.064 | 0.84 ± 0.069
4 | N[C@@H](Cc1ccc(N(CCCl)CCCl)cc1)C(=O)O [Melphalan] | 0.835 ± 0.054 | 0.819 ± 0.11 | 0.874 ± 0.13 | 0.876 ± 0.068
5 | Cc1ccccc1-n1c(Cn2cnc3c(N)ncnc32)nc2cccc(C)c2c1=O | 0.828 ± 0.076 | 0.784 ± 0.083 | 0.79 ± 0.088 | 0.875 ± 0.056
